From PubChem BioAssay
IDE exosite inh = displaces the probe from the exo-site of human IDE | P14735 | 17,000 compounds, 6.3% hits | z-score at 20 µM | AID 1259349 | purified IDE, FL-6b probe fluorescence polarization; stronger effect = lower value;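 active = z-score of -3 or lower, meaning strong loss of probe binding signal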;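 note: His-tagged human IDE residues 42-1019 made in E. coli with 30 nM FL-6b probe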
Target sequence (P14735 42-1019 limits assumed): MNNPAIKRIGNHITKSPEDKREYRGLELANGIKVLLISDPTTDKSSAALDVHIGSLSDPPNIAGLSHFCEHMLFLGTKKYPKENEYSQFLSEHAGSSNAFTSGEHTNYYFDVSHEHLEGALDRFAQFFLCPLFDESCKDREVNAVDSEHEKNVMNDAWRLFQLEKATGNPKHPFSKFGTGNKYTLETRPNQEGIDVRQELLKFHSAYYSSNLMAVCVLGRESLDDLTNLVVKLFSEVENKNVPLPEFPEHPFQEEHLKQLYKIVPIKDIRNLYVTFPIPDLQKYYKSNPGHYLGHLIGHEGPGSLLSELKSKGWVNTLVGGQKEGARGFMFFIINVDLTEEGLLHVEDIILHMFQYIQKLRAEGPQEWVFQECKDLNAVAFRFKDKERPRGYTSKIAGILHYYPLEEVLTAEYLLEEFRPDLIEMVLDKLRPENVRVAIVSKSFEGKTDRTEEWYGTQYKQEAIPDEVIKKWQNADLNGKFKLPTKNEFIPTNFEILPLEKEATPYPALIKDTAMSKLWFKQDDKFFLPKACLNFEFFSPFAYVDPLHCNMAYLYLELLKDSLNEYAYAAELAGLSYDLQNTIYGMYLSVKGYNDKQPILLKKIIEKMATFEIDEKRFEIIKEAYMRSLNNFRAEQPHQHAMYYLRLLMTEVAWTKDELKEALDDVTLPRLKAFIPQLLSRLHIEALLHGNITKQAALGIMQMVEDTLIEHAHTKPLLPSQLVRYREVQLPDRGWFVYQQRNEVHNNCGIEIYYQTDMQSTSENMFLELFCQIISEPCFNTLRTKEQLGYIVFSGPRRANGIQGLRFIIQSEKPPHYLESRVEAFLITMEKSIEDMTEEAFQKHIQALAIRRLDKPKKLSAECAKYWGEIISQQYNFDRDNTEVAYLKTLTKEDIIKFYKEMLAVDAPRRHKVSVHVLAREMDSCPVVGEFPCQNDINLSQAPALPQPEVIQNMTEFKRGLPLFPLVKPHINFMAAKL
A number is an active result; i = inactive; ! = not confirmed by another sample. This excerpt belongs to a sample that is enriched for hits.

SMILES	IDE exosite inh
CN(C)C(=O)c1cc2c(c(-c3cccc(/C=C/c4ccccc4)c3)n1)[C@H](CCO)N([S@@](=O)C(C)(C)C)C2	i
CC(C)CC#Cc1ccc([C@@H]2[C@H](CO)N3C(=O)CN(C(=O)Cc4ccccc4)C[C@@H]23)cc1	i
O=C1CN(Cc2ccc(F)cc2)C[C@@H]2[C@H](c3ccc(-c4ccccc4)cc3)[C@H](CO)N12	i
CC(=O)N1CC(=O)N2[C@H](CO)[C@H](c3ccc(-c4ccc(C(=O)N(C)C)cc4)cc3)[C@@H]2C1	i
CCS(=O)(=O)N1CC(=O)N2[C@H](CO)[C@@H](c3ccc(-c4ccc(F)cc4)cc3)[C@H]2C1	i
O=C(C1CCCCC1)N1CC(=O)N2[C@H](CO)[C@H](c3ccc(C#CCc4ccccc4)cc3)[C@H]2C1	i
COc1cccc(C#Cc2ccc([C@@H]3[C@H](C#N)N(C(=O)C4CCC4)[C@H]3CO)cc2)c1	i
CS(=O)(=O)N1CC(=O)N2[C@H](CO)[C@@H](c3ccc(C#CCc4ccccc4)cc3)[C@@H]2C1	i
COc1ccc(-c2ccccc2[C@@H]2[C@@H](CO)N(C(=O)NC(C)C)[C@H]2C#N)cc1	i
O=C(Nc1ccc(F)cc1)N1CC(=O)N2[C@H](C1)[C@H](c1ccc(C3=CCCC3)cc1)[C@@H]2CO	i
COc1cccc(NC(=O)N2CC(=O)N3[C@H](C2)[C@@H](c2ccc(Br)cc2)[C@@H]3CO)c1	-3.24
OC[C@H]1[C@@H](c2ccc(C#Cc3ccccc3F)cc2)[C@@H]2CN(CC3CCOCC3)CCCCN12	i
COCC(=O)N1CC(=O)N2[C@@H](CO)[C@H](c3ccc(-c4ccncc4)cc3)[C@@H]2C1	i
COc1cccc(CN2C[C@@H]3N[C@H](C2)C3c2ccc(-c3ccccc3F)cc2)c1 (stereo not given in full)	-5.06!
COc1cccc(-c2ccc([C@@H]3[C@H]4CN(C(=O)C5CCC5)CC(=O)N4[C@H]3CO)cc2)c1	-9.3
COCC(=O)N1CC[C@@H]2[C@@H](CO)N(C)c3ccc(-c4cccc(F)c4)cc3[C@@H]21	i
CCCC#Cc1ccc([C@@H]2[C@H]3CN(CC4CC4)CCCCN3[C@H]2CO)cc1	i
Cn1cnc(S(=O)(=O)N2CCCCN3[C@H](CO)[C@H](c4ccc(-c5ccccc5F)cc4)[C@H]3C2)c1	-4.56
COc1cccc(C#Cc2ccc([C@@H]3[C@@H](CO)N4C(=O)CN(C(=O)c5ccccc5)C[C@H]34)cc2)c1	i
Cc1ccccc1-c1ccc([C@@H]2[C@@H](CO)N3CCCCN(C(=O)Nc4cccc(F)c4)C[C@@H]23)cc1	i
CCC(=O)N1CCCCN2[C@H](CO)[C@H](c3ccc(C#Cc4ccccc4)cc3)[C@@H]2C1	-8.8
CCS(=O)(=O)N1CC(=O)N2[C@H](CO)[C@@H](c3ccc(C#Cc4cccc(F)c4)cc3)[C@H]2C1	i
CCCNC(=O)N[C@H]1C=C[C@H](CC(=O)N2CCN(C)CC2)O[C@H]1CO	i
COCC(=O)N1CCCCN2[C@H](C1)[C@@H](c1ccc(C#Cc3ccccc3)cc1)[C@@H]2CO	-5.91
CCCC#Cc1ccc([C@H]2[C@H](CO)N3C(=O)CN(C(=O)NCCC)C[C@@H]23)cc1	i
SMILES	IDE exosite inh
N#C[C@H]1[C@@H](c2ccccc2C2=CCCCC2)[C@H](CO)N1C(=O)Cc1ccncc1	i
CS(=O)(=O)N1CCCCN2[C@@H](CO)[C@H](c3ccc(Br)cc3)[C@@H]2C1	i
O=C(c1cnccn1)N1CC(=O)N2[C@H](CO)[C@H](c3ccc(-c4cccc(F)c4)cc3)[C@@H]2C1	i
C[C@H](CO)N1C[C@H](C)[C@H](CN(C)C(=O)NC2CCCCC2)Oc2ccc(N(C)C)cc2CC1=O	i
COCC(=O)N1CC(=O)N2[C@H](CO)[C@H](c3ccc(C#CC4CCCCC4)cc3)[C@H]2C1	i
O=C(Nc1cc(F)ccc1F)N1CCCCN2[C@H](CO)[C@@H](c3ccc(-c4cncnc4)cc3)[C@@H]2C1	i
CCS(=O)(=O)N1CC(=O)N2[C@H](CO)[C@@H](c3ccc(-c4cccc(F)c4)cc3)[C@H]2C1	i
O=C(Nc1ccc(F)cc1)N1CC(=O)N2[C@H](CO)[C@@H](c3ccc(-c4ccc(F)cc4)cc3)[C@H]2C1	i
O=C(C[C@H]1CC[C@@H](NC(=O)c2ccc(F)cc2)[C@H](CO)O1)NCCc1ccccc1	i
COc1ccc(-c2ccc([C@@H]3[C@@H](CO)N4CCCCN(CC5CCOCC5)C[C@H]34)cc2)cc1	i
CCCNC(=O)N1C[C@@H](C)[C@@H](OC)CN(C)C(=O)c2ccc(NC(=O)CC)cc2OC[C@@H]1C	i
CC(C)NC(=O)N1CCCCN2[C@@H](CO)[C@H](c3ccc(C#Cc4ccccc4)cc3)[C@@H]2C1	-11
CO[C@H](CN(C)S(=O)(=O)c1ccc(C)cc1)[C@H](C)CN(C(=O)Nc1ccccc1F)[C@@H](C)CO	i
C/C=C/c1ccc([C@H]2[C@H](CO)N(C(=O)COC)[C@H]2CNC(=O)CC)cc1	i
O=C(NC1CCCC1)N1CCCCN2[C@H](CO)[C@@H](c3ccc(-c4cncnc4)cc3)[C@@H]2C1	i
CN(C)C(=O)c1cccc(-c2ccc([C@@H]3[C@@H](CO)N4C(=O)CN(C(=O)CC5CC5)C[C@@H]34)cc2)c1	i
CN1CCCCN2[C@H](CO)[C@H](c3ccc(C#Cc4ccccc4F)cc3)[C@H]2C1	-4.5
O=S(=O)(c1ccccc1)N1CCCCN2[C@@H](CO)[C@H](c3ccc(C#Cc4ccccc4)cc3)[C@@H]2C1	i
Cc1cccc(-c2ccc([C@H]3[C@H](CO)N4C(=O)CN(C(=O)c5ccccc5)C[C@@H]34)cc2)c1	-7.39
Cc1cccc(-c2ccc([C@H]3[C@H]4CN(C(=O)c5ccccc5)CC(=O)N4[C@H]3CO)cc2)c1	i
COc1ccccc1C#Cc1ccc([C@@H]2[C@H](C#N)N(C(=O)C3CC3)[C@H]2CO)cc1	-9.27
C/C=C/c1ccc([C@H]2[C@@H](CO)N(C(=O)CC)[C@@H]2CNC(=O)CC)cc1	i
CCCC#Cc1ccc([C@H]2[C@@H](CO)N3CCCCN(C(=O)NC4CCCC4)C[C@@H]23)cc1	i
C/C=C/c1ccc(C2[C@@H]3CN(S(=O)(=O)c4cccc(OC)c4)C[C@H]2N3)cc1 (stereo not given in full)	i
COCC(=O)N1CC(=O)N2[C@H](CO)[C@H](c3ccc(Br)cc3)[C@@H]2C1	i
SMILES	IDE exosite inh
CC[C@H]1CC=CC[C@@H](C)Oc2ccccc2C(=O)N(C)[C@H](C)C(=O)N1 (mixture of isomers)	i
C[C@@H]1CC(=O)NCC/C=C\C[C@@H](c2cccc(Cl)c2)NC1=O	i
CS(=O)(=O)N1CC(=O)N2[C@H](CO)[C@H](c3ccc(C#Cc4ccccc4)cc3)[C@@H]2C1	-5.4
CCS(=O)(=O)N1CC(=O)N2[C@H](CO)[C@@H](c3ccc(-c4ccccc4)cc3)[C@H]2C1	i
COc1ccccc1-c1ccc([C@@H]2[C@@H](C#N)N(C(=O)NC3CCCCC3)[C@@H]2CO)cc1	-10.5
OC[C@@H]1[C@H](c2ccccc2)C2(CN(CCC(F)(F)F)C2)N1Cc1nccs1	i
COc1ccc(C[C@H]2CCn3nncc3COCCCNC2=O)cc1	i
CCCNC(=O)N1C[C@H]2[C@@H](c3ccccc31)[C@@H](CO)N2Cc1cccc(OC)c1	i
O=C(C1CC1)N1CC[C@@H]2[C@H]1c1cc(Br)ccc1N[C@@H]2CO	i
